Vif-APOBEC3F blk: qHTS for Inhibitors of Vif-A3F Interactions: qHTS | HeLa A3F-eYFP + Vif (tagged APOBEC3F with the HIV-1 protein that degrades it), YFP fluorescence increase | Potency, µM (top dose mostly 46.1 µM), inactives show top-dose activity, negative = active | 390,000 compounds, 0.2% hits; also: potency is read from the fitted curve at half-maximal effect; % of control where 0% means no effect; nearly all actives have a fitted effect of over 65% in size
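Fluorescence increase (Ex 488/Em 500-530) after overnight compound treatment at 37 deg C flags inhibition of Vif-driven A3F-eYFP loss in stable HeLa A3F-eYFP/Vif cells seeded overnight beforehand.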
TSHR antag: Antagonists of the Thyroid Stimulating Hormone Receptor: HTS campaign | Thyrotropin receptor (Homo sapiens), P16473 | TSHR-expressing cells, TSH-stimulated cAMP HTRF, 2 h; stronger effect = lower value | activity change, negative = inhibition, % at 11.5 µM | 330,000 compounds, 0.2% hits;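 active = activity change below a set negative limit, meaning inhibition stronger than a set level, cut at about -70% in these data; inconclusive = activity change between two set negative limits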; also: % is scaled to controls: 0 for no effect and ±100 for the full control effect
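Inhibition of cAMP made by TSHR-expressing cells under TSH stimulation (4nM final, EC80; 2 h, 37 deg C) is quantified with a one-step lysis HTRF kit, anti-cAMP cryptate versus cAMP-d2.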
VDR inh: Inhibitors of the vitamin D receptor (VDR): qHTS | Vitamin D3 receptor (Homo sapiens), P11473 | VDR-SRC2-3 peptide fluorescence polarization, 2 h | Potency, µM, for inactives: max response, negative = inhibition, actives largely listed as inhibitors | 400,000 compounds, 0.93% hits; also: potency is read from the fitted curve at half-maximal effect; % is scaled to controls: 0 for no effect and ±100 for the full control effect
Target sequence (P11473 whole entry, looked up): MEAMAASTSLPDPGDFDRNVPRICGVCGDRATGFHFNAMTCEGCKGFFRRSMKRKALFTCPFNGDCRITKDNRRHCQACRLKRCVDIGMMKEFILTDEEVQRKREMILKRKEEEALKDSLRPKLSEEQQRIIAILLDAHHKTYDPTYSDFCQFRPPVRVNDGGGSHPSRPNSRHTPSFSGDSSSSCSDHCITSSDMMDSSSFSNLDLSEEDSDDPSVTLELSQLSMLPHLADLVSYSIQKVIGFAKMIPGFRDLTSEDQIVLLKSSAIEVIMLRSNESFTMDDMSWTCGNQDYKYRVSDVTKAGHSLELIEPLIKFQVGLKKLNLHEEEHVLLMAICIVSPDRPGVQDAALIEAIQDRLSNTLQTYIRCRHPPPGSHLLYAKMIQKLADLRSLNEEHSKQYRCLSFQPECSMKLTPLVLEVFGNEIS
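After 23 nl compound addition and a short centrifugation, plates sat for 2 hours at ambient temperature; polarization of fluorescence then indicated loss of VDR binding to peptide SRC2-3.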
PLK1 PBD inh: qHTS for Inhibitors of PLK1-PDB (polo-like kinase 1 - polo-box domain): Primary Screen; Plk1 PBD binding of FITC phosphopeptide, fluorescence polarization; Potency, µM, without a hit: max response, negative = inhibition, actives largely listed as inhibitors; 360,000 compounds, 2.8% hits; AID 720504, 2013; also: potency is read from the fitted curve at half-maximal effect; series mostly up to about 57 µM; % is scaled to controls: 0 for no effect and ±100 for the full control effect; nearly all actives have a fitted effect of over 65% in size
Vif-A3G inh: qHTS for Inhibitors of Vif-A3G Interactions: qHTS | DNA dC->dU-editing enzyme APOBEC-3G (Homo sapiens), Q9HC16 | Potency, µM (series often up to 46.1 µM), for the others: at the highest dose activity, negative = active, actives largely listed as inhibitors | HeLa A3G-eYFP + Vif (tagged APOBEC3G with the HIV-1 protein that degrades it), YFP fluorescence, overnight | 410,000 compounds, 0.076% hits | AID 602310, 2012; also: potency is read from the fitted curve at half-maximal effect; % is scaled to controls: 0 for no effect and ±100 for the full control effect; nearly all actives have a fitted effect of over 60% in size
Target sequence (Q9HC16 whole entry, looked up): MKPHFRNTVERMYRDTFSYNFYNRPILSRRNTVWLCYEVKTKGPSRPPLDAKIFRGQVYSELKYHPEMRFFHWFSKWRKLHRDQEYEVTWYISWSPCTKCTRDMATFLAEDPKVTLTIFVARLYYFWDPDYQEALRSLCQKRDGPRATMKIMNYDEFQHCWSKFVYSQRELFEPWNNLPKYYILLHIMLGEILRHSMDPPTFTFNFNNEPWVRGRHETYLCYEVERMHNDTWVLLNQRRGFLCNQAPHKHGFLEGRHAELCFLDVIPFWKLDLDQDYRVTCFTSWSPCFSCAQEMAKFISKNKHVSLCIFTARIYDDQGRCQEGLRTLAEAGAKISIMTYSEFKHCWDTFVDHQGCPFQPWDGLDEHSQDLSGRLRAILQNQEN
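HeLa cells stably expressing Vif and C-terminally eYFP-tagged A3G, seeded overnight at 37 deg C, then exposed to compound by pintool overnight at 37 deg C. Rise in yellow fluorescence (Ex 488/Em 500-530, Acumen) marks blocked Vif-driven A3G degradation.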
The depositor's hits bear a star; ? = inconclusive; / = no result shown; ! = a repeat was not active. In the library only some 3.1% were active in any assay of this set; here they are far more common. Unless noted, calls follow the shape of the dose curve; as a rule, active = well fitted curve in the direction sought with a large enough effect; inconclusive = small, poorly fitted or top-dose-only effect, or another doubt; inactive = no such curve, though single readings can be large; an effect the other way counts as inactive or inconclusive.

SMILES | Vif-APOBEC3F blk | TSHR antag | VDR inh | PLK1 PBD inh | Vif-A3G inh
CCOc1ccccc1CN1C(=O)c2ccccc2C1C(=O)NC1CCCCCC1 (configuration not stated) | 2.6% | / | -9.3% | / | 1.7%
Cc1ccc(-c2cc(NC(=O)CCl)n(-c3ccccc3)n2)cc1 | -6.3% | 22.0 | ? | 26.7µM* | -9.2%
CCOc1ccc(C(=O)Nc2ccc(CN3CCOCC3)cc2)cc1Br | 1.1% | 4.0 | -10.1% | 29.9µM* | -0.1%
CN1/C(=C\C=C2/SC(=S)NC2=O)C(C)(C)c2ccccc21 | ? | -21.1 | ? | 82.2% | 7.94µM*
COc1ccc(S(=O)(=O)N(CC(=O)N2CCC(C)CC2)c2ccc(C)cc2)cc1 | -0.7% | / | 0.6% | / | 6.2%
COc1ccc(Br)cc1S(=O)(=O)Nc1ncccc1C | 0.1% | 4.9 | -0.4% | 29.9µM* | 0.2%
COc1cc2c(cc1OC)C(c1cc([N+](=O)[O-])ccc1O)NCC2 (configuration not stated) | -8.4% | 10.8 | -4.6% | 1.1% | -0.7%
C/C=C(\NNC(C)=O)c1ccc(O)cc1 | / | / | / | / | -12.5%
COCCNCc1ccc(C(C)C)cc1 | -0.4% | 16.1 | 15.2% | -5.7% | 2.0%
O=C1[C@@H]2CSC(c3ccc(Cl)cc3)N2C(=O)N1c1ccccc1 (some centres not stated) | -9.4% | / | -3.4% | / | -2.6%
CCN(CC)c1ccc(NC(=O)c2ccccc2F)cc1S(=O)(=O)Nc1ccccc1OC | -0.6% | -3.6 | ? | 10.6µM* | 1.5%
N#Cc1ccc(S(=O)(=O)N2CCN(c3nc(-c4cccs4)nc4ccccc34)CC2)cc1 | / | / | -11.4% | / | -0.8%
COc1cccc2cc(-c3nc(-c4ccccc4)c(C)s3)c(=O)oc12 | / | / | -24.0% | / | -4.6%
Cc1ccc(C(=O)N/N=c2\oc3ccccc3cc2C(N)=O)cc1 | 1.8% | -7.6 | 11.2% | -2.2% | -6.1%
O=[N+]([O-])c1cc(S(=O)(=O)N2CCCC2)ccc1NN=C1CCCCC1 | -10.5% | -4.4 | -15.9% | -4.6% | 0.7%
O=C(O)c1cccc2c1-c1ccccc1/C2=N\Nc1ccccc1 | 4.8% | -13.9 | -17.7% | 37.7µM* | -4.4%
COc1ccc(CNc2ccnc(-c3ccc(N(C)C)cc3)n2)c(OC)c1 | / | / | -14.3% | / | /
CC(=O)NC1C(=O)N(CCN2CCOCC2)c2ccc(Br)cc21 (configuration not stated) | -0.4% | -3.5 | ? | -12.1% | 1.1%
COc1ccc(Nc2nc3ccccc3n3nnnc23)cc1 | ? | -4.9 | 1.8% | 0.5% | -5.2%
Cc1ccc(-n2c(C)cc(/C=C3\NC(=O)NC3=O)c2C)c(C)c1 | 8.7% | -3.1 | ? | 21.2µM* | -0.3%
O=C(Nc1cccc(F)c1)C1CC(=O)N(c2ccc(Cl)cc2)C1 (configuration not stated) | -0.6% | -0.7 | 9.5% | ? | 3.3%
Cc1ccc(-c2cc(C(=O)N/N=C/C=C/c3ccccc3)n[nH]2)s1 | 4.7% | -1.3 | ? | 6.7µM* | -7.2%
S=c1[nH]nc(-c2ccccn2)n1/N=C/c1cccc2ccccc12 | -0.3% | -5.9 | -4.7% | 26.7µM* | 1.1%
Clc1cccc(N2CCN(c3c4c(nc5nncn35)CCC4)CC2)c1 | / | / | 21.1% | / | /
Cc1cccc(NC(=O)CCn2cnnn2)c1C | 2.2% | / | 4.2% | / | 2.4%
SMILES | Vif-APOBEC3F blk | TSHR antag | VDR inh | PLK1 PBD inh | Vif-A3G inh
CCOc1cc(C2C(C#N)=C(N)OC(C)=C2C(C)=O)c(Br)c(Br)c1OC(C)C (configuration not stated) | -16.9% | 1.0 | ? | -29.8% | -20.6%
CN(C)c1ccc(-c2cncnc2Nc2ccc(F)cc2)cc1 | / | / | 44.7µM* | / | /
O=C(Oc1ccc(N(Cc2cccs2)C2=NS(=O)(=O)c3ccccc32)cc1)c1ccccc1Cl | 2.5% | 3.0 | ? | 2.67µM* | 3.4%
Cc1ccc(NS(=O)(=O)c2ccc(NC(=O)C(C)Sc3ccc(Cl)cc3)cc2)c(C)c1 (configuration not stated) | ? | 15.3 | -17.6% | 29.9µM* | 5.3%
CCOc1ccc(NC(=O)C(=O)NCc2ccco2)cc1 | -1.0% | / | 2.8% | / | -1.6%
O=C(O)c1ccc(-c2nc(-c3ccc(Cl)c(Cl)c3)cs2)cc1 | -0.1% | -16.1 | -1.3% | 26.7µM* | 0.7%
COc1ccccc1NS(=O)(=O)c1cc(NC(=S)NCCN2CCOCC2)ccc1N1CCOCC1 | -2.3% | 1.7 | 79.4µM* | 5.32µM* | -1.3%
CCOc1cc(NC(=O)C2CC2)c(OCC)cc1NC(=O)c1cccc(F)c1 | -6.0% | -89.4* | -18.2% | 2.8% | -0.5%
O=c1[nH]c2ccccc2n2c(=S)[nH]nc12 | 22.4µM* | 1.4 | 13.4% | -9.7% | 5.2%
CNC[C@H](O)c1cccc(O)c1 | -2.8% | -25.1 | 8.7% | -6.1% | -0.9%
CCc1ccccc1N(CC(=O)N/N=C/c1ccc(OC(=O)OC)c(OC)c1)S(C)(=O)=O | 0.1% | 3.8 | -12.2% | 23.8µM* | -6.3%
CC(O)(c1ccc(Cl)cc1)c1ccc(Cl)cc1 | / | / | -8.9% | / | /
CCCCCCCCCCCCCCC[C@@H](O)[C@H](CO)NC(=O)CCCCCCC | / | / | 2.9% | / | /
CCOn1c(=O)c(-c2ccc(C)cc2)[n+]([O-])c2ccccc21 | 4.1% | 5.4 | 13.8% | 6.2% | 1.3%
CC1(C)C2CCC(CN=C(N)CSS(=O)(=O)O)C1C2 (configuration not stated) | -9.7% | / | / | 4.74µM* | -0.5%
O=C(c1ccncc1)N1CCC2(CCCN(c3cccc(-c4ccccc4)c3)C2)CC1 | / | / | 44.7µM* | / | /
COc1cc(C(CC(=O)Nc2cccc(C(C)=O)c2)N2Cc3ccccc3C2=O)cc(OC)c1OC (configuration not stated) | 7.0% | / | 8.4% | / | -0.9%
C=C(CN(C)C)C(=O)c1ccc(OC2OC(COC(C)=O)C(OC(C)=O)C(OC(C)=O)C2OC(C)=O)cc1 (configuration not stated) | 5.2% | / | 39.8µM* | 15µM* | -25.7%
COc1cccc2cc(C(=O)N3CCN(C45CC6CC(CC(C6)C4)C5)CC3)c(=O)oc12 | 0.4% | -0.2 | 5.9% | 26.7µM* | 1.5%
Cc1c(CCC(=O)O)c(=O)oc2c(C)c3occ(-c4ccc(Br)cc4)c3cc12 | -21.0% | -32.2 | -1.3% | 26.7µM* | 0.2%
COc1ccc(Cn2ccc3nc(C)c(C(=O)N4CCN(c5cc(C)ccc5C)CC4)cc3c2=O)cc1 | 0.0% | / | 15.3% | / | -1.1%
C=CCNc1nnc(SC2CC(=O)N(c3ccc(OCCC)cc3)C2=O)s1 (configuration not stated) | -0.6% | 3.4 | -5.5% | 21.2µM* | -5.5%
Cc1cc(SCNC(=O)c2ccccc2)nc(C(C)C)n1 | 6.4% | 0.3 | -28.3% | 23.8µM* | 0.5%
COC(=O)CS(=O)(=O)c1cccc2cccnc12 | 4.9% | -3.2 | -12.9% | 29.9µM* | -0.8%
CSS(=O)(=O)c1cccc2cccnc12 | -0.5% | -35.7 | 11.2µM* | 2.38µM* | -3.3%
COc1ccc(S(=O)(=O)NCCc2cn3nc(C)c(C)nc3n2)cc1F | -1.0% | -88.4* | -3.3% | -16.8% | 7.3%
O=C(O)c1ccc(OCCCCCCOC2CCCCO2)cc1 (configuration not stated) | 9.5% | -2.9 | ? | 26.7µM* | -7.5%
CC(C)CC(=O)N1CCN(c2ccc([N+](=O)[O-])cc2Cl)CC1 | 3.2% | -7.3 | -23.9% | 26.7µM* | 6.1%
